Reference: PubChem BioAssay
The source made the active and inactive calls.

Experiments:
[1] = tested on: Human papillomavirus type 1a protein E7 (residues 44-93); test: HPV1a E7 fragment binders on microarrays, primary screen, biochemical, small-molecule microarray, residues 44-93, 635 nm fluorescence (AID 1108); details: small-molecule microarray binding, fluorescence 635 nm; higher = more signal;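 note: E7 fragment applied at 1 µg/mL in TBST for 1 h at 4 C; score combines spot fluorescence with its signal to noise ratio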
[2] = modulators of HCV replicon luciferase signal, primary screen, HCV replication inhibitor project, Huh7 cells, luciferase reporter (AID 1109); details: 48 h, higher = more signal;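 note: huh7 hepatoma cells harbouring a luciferase neomycin HCV replicon reporter; luciferase luminescence as measure of HCV replicon replication; test concentration not given here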
[3] = target: Left-right determination factor 2 (Homo sapiens) (UniProt O00292); test: LEFTY2 binders on small-molecule microarrays, primary screen, biochemical, small-molecule microarray, 635 nm fluorescence scan (AID 1110); details: LEFTY2 binding, higher = more signal
[4] = target: Calmodulin-1 (Homo sapiens) (UniProt P0DP23); test: CALM1 binders on microarrays, EGTA buffer, profiling panel, biochemical, small-molecule microarray, Cy5-labelled CALM1 (AID 1111); details: Cy5-CALM1 binding fluorescence, higher = more signal;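 note: labelled calmodulin applied in Tris saline Tween buffer holding calcium plus EGTA and DTT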
[5] = target: Calmodulin-1 (Homo sapiens) (UniProt P0DP23); test: calcium-bound CALM1 binders on microarrays, profiling panel, artefact control for SMM control-protein annotation, biochemical, small-molecule microarray, Cy5-labelled CALM1, plus calcium (AID 1112); details: Cy5-CALM1 binding fluorescence, higher = more signal;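 note: score merges spot fluorescence with signal to noise from triplicate slides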
[6] = small-molecule microarray binders of probe aWnt5a, primary screen, biochemical, biotinylated probe, 635/667 nm fluorescence (AID 1113); details: higher = more signal;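 note: score merges 667 nm fluorescence intensity with signal-to-noise per printed feature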
[7] = small-molecule microarray binders of probe aShh, primary screen, biochemical, biotinylated probe, 635/667 nm fluorescence (AID 1114); details: higher = more signal;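 note: probe is biotin-labelled aShh protein from a stem cell growth factor screen; measures binding of labelled protein to compounds printed on the slide; score merges feature fluorescence at 667 nm with signal-to-noise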
[8] = small-molecule microarray binders of probe aNog, primary screen, biochemical, biotinylated probe, 635/667 nm fluorescence (AID 1115); details: higher = more signal;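 note: probe is biotinylated aNog protein used at 0.15 µg/mL for 1 h at 4 C; z-score combines 667 nm fluorescence of each spot with its signal to noise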
[9] = target: Torsin-1A-interacting protein 1 (Homo sapiens) (UniProt Q5JTV8); test: LAP1 binders from COS7 cell lysate, primary screen, small-molecule microarray, 635/667 nm fluorescence (AID 1116); details: COS7-hLAP1 lysate binding, 635 nm fluorescence, higher = more signal
[10] = target: Alpha-bungarotoxin (Bungarus multicinctus) (UniProt P60615); test: alpha-bungarotoxin binders on microarray, profiling panel, artefact control for SMM control protein annotation, biochemical, small-molecule microarray, Alexa647 label, 635/667 nm fluorescence (AID 1117); details: alpha-BTX-A647 binding fluorescence, higher = more signal
Albumin (Bos taurus) = Albumin (Bos taurus) (UniProt P02769); test: bovine serum albumin binders on microarray, profiling panel, artefact control for SMM control protein annotation, biochemical, small-molecule microarray, Alexa647 label, 635/667 nm fluorescence (AID 1118); details: BSA-A647 binding, fluorescence 635 nm, higher = more signal;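 note: score merges 667 nm emission intensity and signal-to-noise per printed compound spot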
[11] = small-molecule microarray binders of probe aXIP, primary screen, biochemical, NeuroSMM set, 635/667 nm fluorescence (AID 1119); details: higher = more signal, called active from +8 up or from −8 down;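 note: probe is the protein aXip251-270 applied at 1 µg/mL to compound-printed slides; binding of probe to printed compounds measured as 667 nm fluorescence plus signal to noise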
[12] = small-molecule binders of probe aNOTCH3, primary screen, biochemical, small-molecule microarray, 635/667 nm fluorescence (AID 1120); details: higher = more signal;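 note: probe is a biotin-tagged antibody raised against NOTCH3 rather than NOTCH3 protein; score merges spot fluorescence near 667 nm with spot signal to noise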
[13] = small-molecule binders of probe aNOTCH2, primary screen, biochemical, small-molecule microarray, 635/667 nm fluorescence (AID 1121); details: higher = more signal;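 note: score merges feature fluorescence read at 667 nm with its signal to noise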
[14] = target: Carbonic anhydrase 2 (Homo sapiens) (UniProt P00918); test: CAII small-molecule binders, profiling panel, biochemical, small-molecule microarray, Alexa647-labelled CAII (AID 1122); details: CAII-A647 binding fluorescence, higher = more signal
[15] = COS7 lysate on small-molecule microarray, probe aHis, 635 nm (AID 1123); details: COS7 cell lysate, fluorescence, higher = more signal;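 note: z-score combines 667nm fluorescence intensity with signal-to-noise per printed compound spot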
[16] = compound binding in COS7 lysate, probe aLAP1, primary screen, cell lysate, small-molecule microarray (AID 1124); details: probe aLAP1, fluorescence, higher = more signal;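 note: lysate comes from COS7 cells expressing LAP1 and is applied at 0.3 µg/mL; score merges spot fluorescence near 667 nm with signal-to-noise over triplicate slides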
Sam68 (KHDRBS1) = test: Sam68 small-molecule binders, primary screen, biochemical, small-molecule microarray, 635 nm fluorescence (AID 1125); details: small-molecule microarray binding, higher = more signal;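 note: score merges 667 nm channel intensity with signal to noise over triplicate slides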
[17] = tested on: Chordin-like protein 2 (CHRDL2); test: CHRDL2 small-molecule binders, primary screen, biochemical, small-molecule microarray, 635 nm fluorescence (AID 1126); details: small-molecule microarray binding, fluorescence 635 nm; higher = more signal;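 note: printed compound slides probed with Chrdl2 protein at 4 µg/mL for 1 h at 4 C; score merges 667 nm emission intensity with signal to noise over three replicate slides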
[18] = target: Concanavalin-A (Canavalia ensiformis) (UniProt P02866); test: ConA small-molecule binders, primary screen, artefact control for SMM control protein annotation, biochemical, small-molecule microarray, Alexa647 label, 635 nm (AID 1127); details: ConA-A647 binding fluorescence, higher = more signal;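 note: z combines 667 nm emission intensity with signal-to-noise across three replicate slides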
Concanavalin-A (Canavalia ensiformis), sequence (P02866 whole entry, looked up): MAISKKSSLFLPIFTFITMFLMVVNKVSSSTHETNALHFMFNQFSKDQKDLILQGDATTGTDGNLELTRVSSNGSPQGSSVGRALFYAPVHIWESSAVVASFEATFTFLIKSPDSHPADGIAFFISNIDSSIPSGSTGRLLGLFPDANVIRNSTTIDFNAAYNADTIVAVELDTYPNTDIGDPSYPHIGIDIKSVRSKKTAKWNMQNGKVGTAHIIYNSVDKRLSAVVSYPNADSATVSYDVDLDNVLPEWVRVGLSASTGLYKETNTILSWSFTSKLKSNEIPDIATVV

Albumin (Bos taurus), sequence (P02769 whole entry, looked up): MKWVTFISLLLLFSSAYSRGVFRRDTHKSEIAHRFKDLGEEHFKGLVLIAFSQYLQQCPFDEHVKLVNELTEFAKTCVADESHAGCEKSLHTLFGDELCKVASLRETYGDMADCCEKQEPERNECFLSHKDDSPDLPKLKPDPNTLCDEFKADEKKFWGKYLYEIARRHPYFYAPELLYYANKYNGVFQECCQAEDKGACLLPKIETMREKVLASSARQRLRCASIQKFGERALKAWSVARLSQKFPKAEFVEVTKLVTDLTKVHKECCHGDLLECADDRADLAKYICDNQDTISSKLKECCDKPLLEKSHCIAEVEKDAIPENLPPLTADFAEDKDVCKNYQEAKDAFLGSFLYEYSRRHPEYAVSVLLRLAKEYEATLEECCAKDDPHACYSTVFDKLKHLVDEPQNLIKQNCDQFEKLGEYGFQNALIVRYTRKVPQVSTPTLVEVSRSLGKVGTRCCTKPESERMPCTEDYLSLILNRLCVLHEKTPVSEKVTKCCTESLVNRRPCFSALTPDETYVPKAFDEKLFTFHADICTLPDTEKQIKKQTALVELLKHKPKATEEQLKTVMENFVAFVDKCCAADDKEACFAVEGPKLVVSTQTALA
Left-right determination factor 2 (Homo sapiens), sequence (O00292 whole entry, looked up): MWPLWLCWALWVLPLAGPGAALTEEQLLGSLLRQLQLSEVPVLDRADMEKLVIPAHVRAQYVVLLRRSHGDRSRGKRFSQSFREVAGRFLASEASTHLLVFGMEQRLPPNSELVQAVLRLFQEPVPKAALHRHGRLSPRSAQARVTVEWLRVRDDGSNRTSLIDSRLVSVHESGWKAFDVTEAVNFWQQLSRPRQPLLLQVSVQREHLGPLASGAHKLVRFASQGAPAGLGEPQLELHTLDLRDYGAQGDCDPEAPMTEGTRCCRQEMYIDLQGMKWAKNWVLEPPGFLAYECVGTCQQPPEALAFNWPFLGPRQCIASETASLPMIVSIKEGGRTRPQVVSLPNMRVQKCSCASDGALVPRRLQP
Alpha-bungarotoxin (Bungarus multicinctus), sequence (P60615 whole entry, looked up): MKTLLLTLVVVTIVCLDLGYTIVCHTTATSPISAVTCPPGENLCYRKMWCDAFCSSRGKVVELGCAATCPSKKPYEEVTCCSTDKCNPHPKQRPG
Torsin-1A-interacting protein 1 (Homo sapiens), sequence (Q5JTV8 whole entry, looked up): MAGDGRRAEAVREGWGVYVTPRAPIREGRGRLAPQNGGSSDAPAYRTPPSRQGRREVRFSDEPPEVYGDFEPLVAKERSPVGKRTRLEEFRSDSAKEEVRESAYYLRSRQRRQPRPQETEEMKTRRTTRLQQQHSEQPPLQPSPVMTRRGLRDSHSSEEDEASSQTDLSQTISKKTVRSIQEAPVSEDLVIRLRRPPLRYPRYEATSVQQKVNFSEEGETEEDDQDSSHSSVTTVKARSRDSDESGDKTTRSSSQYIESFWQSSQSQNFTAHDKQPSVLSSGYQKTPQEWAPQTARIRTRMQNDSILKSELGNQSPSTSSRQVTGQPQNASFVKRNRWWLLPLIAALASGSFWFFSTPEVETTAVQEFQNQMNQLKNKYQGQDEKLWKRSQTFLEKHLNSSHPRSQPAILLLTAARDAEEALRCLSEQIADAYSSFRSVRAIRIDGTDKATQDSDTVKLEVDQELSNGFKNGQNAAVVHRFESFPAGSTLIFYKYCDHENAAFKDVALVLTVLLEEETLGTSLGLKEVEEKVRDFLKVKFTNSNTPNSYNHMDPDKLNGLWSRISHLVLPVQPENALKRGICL

| SMILES | composite z-score [1] | z-score [2] | composite z-score [3] | composite z-score [4] | composite z-score [5] | composite z-score [6] | composite z-score [7] | composite z-score [8] | composite z-score [9] | composite z-score [10] | composite z-score (Albumin (Bos taurus)) | composite Z-score [11] | composite z-score [12] | composite z-score [13] | composite z-score [14] | composite z-score [15] | composite z-score [16] | composite z-score (Sam68 (KHDRBS1)) | composite z-score [17] | composite z-score [18] |
| --- | --- | --- | --- | --- | --- | --- | --- | --- | --- | --- | --- | --- | --- | --- | --- | --- | --- | --- | --- | --- |
| NC(=O)NCC#Cc1ccc2c(c1)[C@]1(C(=O)N2)[C@H](C(=O)Nc2nc3ccccc3s2)[C@H]2C(=O)O[C@H](c3ccccc3)[C@H](c3ccccc3)N2[C@@H]1c1ccc(OCCO)cc1 | 0.537 | -0.942 | -0.828 | 0.84 | 0.417 | 0.0108 | -0.151 | -0.464 | 0.281 | 0.9 | 0.0054 | 0.367 (inactive) | -0.0956 | -0.238 | 0.136 | 0.408 | 0.109 | -0.137 | -0.258 | 0.318 |
| C=CCNC(=O)[C@@H]1[C@H]2C(=O)O[C@H](c3ccccc3)[C@H](c3ccccc3)N2[C@H](c2ccccc2OCCO)[C@@]12C(=O)N(C(=O)OCCOC)c1ccc(C#CCCO)cc12 | 1.34 | -1.82 | 0.0333 | 1.66 | 0.428 | -0.006 | 0.131 | -0.305 | 0.87 | 0.274 | 0.538 | -0.0086 (inactive) | 0.0807 | -0.112 | 0.64 | 0.797 | 0.77 | 1.29 | 0.0117 | 0.953 |
| COCCOC(=O)N1C(=O)[C@@]2(c3cc(C#CCCO)ccc31)[C@H](C(=O)N1CCc3cc(OC)c(OC)cc3C1)[C@H]1C(=O)O[C@H](c3ccccc3)[C@H](c3ccccc3)N1[C@@H]2c1ccccc1OCCO | 1.4 | -1.75 | 0.473 | 1.43 | 0.013 | 0.186 | -0.0146 | 0.596 | 0.325 | 0.477 | 0.357 | 0.471 (inactive) | 0.285 | 0.0401 | 0.422 | 1.2 | 1.01 | 1.32 | 0.855 | 1.13 |
| CCOC(=O)C1=CC[C@@H](c2ccc(F)cc2)N(S(=O)(=O)c2ccc(C)cc2)[C@H]1c1ccc([N+](=O)[O-])cc1 | 1.34 | -1.05 | -0.248 | 1.56 | -0.171 | 0.0323 | -0.138 | -0.158 | 0.341 | 0.937 | 0.854 | 0.348 (inactive) | 0.137 | -0.14 | 0.223 | 2 | -0.0775 | 1.2 | -0.493 | 1.09 |
| [N-]=[N+]=NCc1ccccc1[C@H]1OC(c2ccc(OCCCO)cc2)=N[C@@]1(Cc1ccccc1)C(=O)N1CCOCC1 | 1.06 | -2.31 | 0.335 | 1.48 | 0.779 | 0.186 | -0.226 | -0.461 | 1.43 | 1.28 | 0.912 | 0.475 (inactive) | 0.754 | 0.294 | 0.55 | 2.97 | 0.204 | 1.3 | -0.0573 | 1.14 |
| CCCCCCc1nc(-c2ccc(OC)nc2)cc2c1[Si](C(C)C)(C(C)C)OC2 | -0.611 | 1.09 | -0.147 | -0.464 | 0.0559 | -0.0643 | -0.262 | -0.0965 | -0.346 | 0.502 | -0.361 | 0.582 (inactive) | -0.0858 | -0.104 | 0.445 | -0.689 | -0.293 | -0.299 | -0.0659 | 0.502 |
| CCCC[C@@H]1C[C@H]1[C@@H](NC(=O)Cc1ccccc1)c1ccc(Cl)cc1 | 1.37 | -1.79 | -0.496 | 2.44 | 1.53 | 0.225 | 1.47 | 0.905 | 1.12 | 2.14 | 1.1 | 0.491 (inactive) | 0.532 | -0.129 | 0.69 | 2.76 | 0.323 | 1.31 | -1.01 | 1.16 |
| C=CCC(OC(C)=O)[C@@H]1[C@@H](N(Cc2ccc(-c3ccccc3)cc2)C(=O)c2cccc3ccccc23)c2cc(OCCCO)ccc2N1C(=O)c1ccc2ccccc2c1 (stereo not given in full) | 0.403 | -0.464 | -0.0981 | 0.187 | 0.188 | -0.0685 | -0.399 | -0.258 | -0.0482 | 0.971 | 0.002 | -0.124 (inactive) | -0.0377 | -0.0368 | 0.0991 | 0.116 | 0.0105 | 0.263 | -0.52 | -0.31 |
| C=CCN1C(=O)[C@]2(O[C@H](CCO)[C@@H]([Si](C)(C)c3ccc(OC)cc3)[C@@H]2C)c2ccccc21 | 0.925 | -5.21 | -0.774 | -0.0667 | -0.0278 | -0.232 | -0.358 | -0.118 | -0.547 | -0.0693 | 0.482 | -0.291 (inactive) | -0.157 | -0.129 | 0.277 | 0.621 | -0.116 | -0.241 | -0.884 | 0.201 |
| CCOC(=O)C[C@H]1[C@H](OC(=O)c2ccc(C(=O)c3ccccc3)cc2)[C@@H](NC(=O)c2ccc3ccccc3c2)c2cc(OCCCO)ccc2N1C(=O)c1ccc2ccccc2n1 | 1.05 | -0.415 | 0.23 | 0.794 | -0.191 | -0.168 | -0.191 | -0.188 | 0.982 | 0.898 | 0.544 | 0.159 (inactive) | 0.134 | 0.0683 | 0.342 | 0.853 | 0.653 | 1.09 | 0.345 | 0.707 |
| CO[C@H]1O[C@H](CO)[C@@H](OC(=O)Nc2ccccc2)[C@@H]2OC(=O)[C@H](Cc3ccccc3)C/C=C/C[C@@H](Cc3ccccc3)C(=O)O[C@@H]12 | 1.04 | -3.45 | 0.587 | 1.68 | -0.123 | -0.0545 | 0.0639 | 0.696 | 1.07 | 0.269 | 0.548 | 1.96 (inactive) | 0.177 | 0.371 | 0.559 | 1.28 | 0.597 | 0.921 | 0.152 | 0.628 |
